Bioassay records (PubChem BioAssay)
The list is not random: actives were taken first. Their share in the collection is about 2.4%.
D2 ag-1: activates the human D2 dopamine receptor. P14416. HEK293 T-REx D2 cells, calcium flux agonist mode. activation, % at 2 µM. actives 0.53% (n = 340,000). AID 485358;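 active = activation over 3 SD above normal in the single-dose calcium agonist read, cut at about 30% in these data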; also: 0% is about no effect
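Agonism scored from kinetic calcium signal (1 read/sec, 180 s) following compound pin transfer, after a 10 s baseline. Cells: HEK293 Trex line expressing inducible D2 receptor coupled to calcium, dye-loaded after overnight culture at 30 C.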
D2 PAM-1: D2 dopamine receptor (human) potentiation | P14416 | AID 485347 | HEK293 T-REx D2, calcium flux, EC20 dopamine potentiation | actives 0.34% (n = 340,000) | potentiation, % at 10 µM;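 active = potentiation over 3 SD above the plate norm, cut at about 30% in these data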; also: 0% is about no effect
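Potentiation of an EC20 dopamine calcium response is measured in a force-coupled, tetracycline-inducible Hek293 Trex D2 line. Compound-only kinetic reads over 180 s flag agonists before dopamine addition.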
D2 ag-2: activates the human D2 dopamine receptor. DiscoveRx PathHunter D2 beta-arrestin, luminescence, 90 min; 100% = 57 uM dopamine signal. actives 0.084% (n = 360,000). P14416. activation, % (concentration not given with the values); in the data active = activation above about 40%
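DiscoveRx PathHunter D2 beta-arrestin cells (2,100/well) attached overnight, then compound-stimulated 90 min at 37 C in HBSS/10 mM HEPES/0.1% Tween-20 buffer; beta-galactosidase complementation read by luminescence after 1 h at ambient temperature. Dopamine 57 uM final (EC100) as control.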
D2 antag: antagonizes the human D2 dopamine receptor; actives 2% (n = 340,000); inhibition, % at 10 µM; AID 485344; P14416; HEK293 TREx D2 cells, calcium flux, dopamine EC80; in the data active = inhibition above about 30%; inactive = below that, where a call was filed; also: 0% is about no effect
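Compounds are added to dye-loaded, induced HEK293 T-REx cells coupled to calcium release via D2; after a 3 min kinetic read an EC80 dopamine stimulus is given and fluorescence is recorded for 3 more min.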
D2 PAM-2: human D2 receptor positive allosteric modulation. AID 624464. potentiation, % (no concentration beside the values). actives 0.23% (n = 360,000). DiscoveRx D2 beta-arrestin cells, luminescence, 90 min; 100% = 57 uM dopamine signal. P14416; in the data active = potentiation above about 50%
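PathHunter D2 cells, attached overnight at 37 deg C, received compound in DMSO plus dopamine at EC20 (50 nM final) for 90 min at 37 deg C. Beta-arrestin recruitment was read as luminescence after 1 h with detection reagent at ambient temperature.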
Numbers without * were called inactive.

`O=C1CC2(CCCC2)CC(=O)N1CCCCN1CCN(c2ncccn2)CC1` gave D2 ag-1 3.9, D2 PAM-1 -29.9, D2 ag-2 -3.2, D2 antag 87.9* and D2 PAM-2 -34.6.
Brc1cccc(OCCCCN2CCCCC2)c1 was read as D2 ag-1 0.7, D2 PAM-1 -37.3, D2 ag-2 -0.9, D2 antag 88.0* and D2 PAM-2 -13.1.
COc1cc(OC)c(NC(=O)Nc2sc3nc4n(c(=O)c3c2C)CCC(C)CC4)cc1Cl (stereo unspecified) was read as D2 ag-1 -0.4 and D2 PAM-1 -9.4.
For COc1ccc(NC(=O)Cn2c(=O)cc(C)c3c(C)nn(C)c32)cc1 the results were D2 ag-1 -0.5 and D2 PAM-1 14.2.
COc1cccc(NS(=O)(=O)c2ccc(Br)s2)c1 was read as D2 ag-1 -0.2, D2 PAM-1 7.6, D2 ag-2 -0.3, D2 antag 33.7* and D2 PAM-2 -7.9.
For FC(F)(F)c1ccccc1/C=N/N1CCN(Cc2ccccc2)CC1 the results were D2 ag-1 -0.5, D2 PAM-1 -21.3, D2 ag-2 -0.1, D2 antag 30.1* and D2 PAM-2 -21.2.
CCCCCN1C(=O)/C(=C/c2c(N3CCc4ccccc4C3)nc3ccccn3c2=O)SC1=S was read as D2 ag-2 -3.7 and D2 PAM-2 -7.6.
Screening CCN1CCN(CC(O)COCc2ccccc2)CC1 (stereo unspecified) returned D2 ag-1 0.6, D2 PAM-1 2.3, D2 ag-2 -1.9, D2 antag -5.2 and D2 PAM-2 -6.9.
